Compounds with a hit are over-represented: about 12% of the library has one in this group of screens.
AmpC detergent: blocks E. coli AmpC beta-lactamase in detergent assay; P00811; AmpC hydrolysis of nitrocefin, absorbance 480 nm, 0.01% Triton; Potency, µM (highest dose often 114 µM), for the others: at the top dose activity change, negative = inhibition, most hits filed as inhibitors; 370,000 tested, 0.041% active; AID 485294;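 further: 0% = no-compound wells and -100% = no-enzyme wells; nearly all actives have a fitted effect of over 25% in size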
Target sequence (P00811 whole entry, looked up): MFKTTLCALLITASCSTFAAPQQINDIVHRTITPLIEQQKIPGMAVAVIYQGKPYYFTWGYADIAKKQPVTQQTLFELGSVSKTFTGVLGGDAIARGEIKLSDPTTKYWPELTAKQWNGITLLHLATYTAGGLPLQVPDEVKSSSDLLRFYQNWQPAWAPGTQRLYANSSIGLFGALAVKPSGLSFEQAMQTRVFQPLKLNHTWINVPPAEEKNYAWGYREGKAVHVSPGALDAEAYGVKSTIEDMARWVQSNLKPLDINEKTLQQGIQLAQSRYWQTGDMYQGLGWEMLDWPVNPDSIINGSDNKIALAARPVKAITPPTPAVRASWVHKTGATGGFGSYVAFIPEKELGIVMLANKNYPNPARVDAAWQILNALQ
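20 mM phosphate pH 7.0 + 0.01% (detergent screen) or 0.0001% Triton X-100; 5.3 nM AmpC reagent; cpd preinc 15 min RT; nitrocefin (800 uM stock) to start; A480 q20 s × 4 min; Activity was normalised to no-enzyme and no-compound control wells.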
AmpC no deterg: blocks E. coli AmpC beta-lactamase in detergent-free assay | P00811 | AmpC nitrocefin hydrolysis, absorbance 480 nm, 0.0001% Triton | Potency, µM (series often up to 57.1 µM), without a hit: top-dose activity change, negative = inhibition, usual class: inhibitors | 330,000 tested, 0.52% active;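 further: plate controls were no compound for no effect and no enzyme for full effect; nearly all actives have a fitted effect of over 20% in size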
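AmpC (5.3 nM in the dispensed reagent) in 20 mM phosphate pH 7.0 with 0.01% (detergent screen) or 0.0001% Triton X-100 was preincubated with compounds for 15 min at room temperature. Nitrocefin was then added from an 800 uM solution, and hydrolysis was followed at 480 nm.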
Pf growth 48h: P. falciparum growth inhibition at 48 hours (one generation). Potency, µM (doses to about 28.7 µM), for inactives: at the highest dose activity change, negative = inhibition, hits mostly inhibitors. 310,000 tested, 5.9% active. AID 504832. P. falciparum luciferase growth in erythrocytes, 48 h; further: on the % scale 0 is the no-effect control and ±100 the full control effect
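A one-generation exposure of luciferase-tagged malaria parasites in RPMI 1640/Albumax erythrocyte culture, 37 C and 5% CO2. Inhibition is inferred from decreased luminescence after adding detection reagent.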
SARS PLP yeast: blocks SARS-CoV papain-like protease in a yeast assay. Potency, µM (doses to about 32.9 µM), inactives show at the highest dose activity, positive = growth rescue, hits mostly activators. S. cerevisiae expressing SARS-CoV PLpro, growth rescue. 330,000 tested, 0.19% active. AID 485353; calls by dose curve; further: 0% is about no effect; nearly all actives have a fitted effect of over 55% in size
Sm TGR block: S. mansoni TGR enzyme inhibition; AID 485364; purified TGR, DTNB reduction, TNB absorbance 405 nm; 360,000 tested, 3% active; Potency, µM (top dose mostly 114 µM), without a hit: at the highest dose activity change, negative = inhibition, usual class: inhibitors; Q962Y6; further: on the % scale 0 is the no-effect control and ±100 the full control effect; nearly all actives have a fitted effect of over 60% in size
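Kinetic colorimetric format: TGR-catalysed, NADPH-driven DTNB reduction monitored via TNB absorbance. Enzyme dispensed at 20 nM; compound exposure 15 min at room temperature before reaction start.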
Pf growth 96h: P. falciparum growth inhibition at 96 hour, primary screen for plastid delayed-death inhibitors; P. falciparum luciferase reporter growth, 96 h; Potency, µM (titrated, usually from 28.7 µM), for the others: top-dose activity change, negative = inhibition, most hits filed as inhibitors; 320,000 tested, 6.9% active; further: on the % scale 0 is the no-effect control and ±100 the full control effect
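P. falciparum expressing integrated firefly luciferase grown in erythrocytes (2% hematocrit, 0.05% parasitemia final) with compounds for 96 hours at 37 C, 5% CO2. Growth inhibition read as loss of luminescence after adding luciferase detection reagent.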
* hit, by the source's call; ? = inconclusive; · = no result given. Unless noted, the call rests on the fitted dose curve; in most records, active means well fitted curve in the direction sought with a large enough effect; inconclusive means small, poorly fitted or top-dose-only effect, or another doubt; inactive means no such curve, though single readings can be large; an effect the other way counts as inactive or inconclusive. Potency means the concentration at half of the fitted maximal effect.

SMILES	AmpC detergent	AmpC no deterg	Pf growth 48h	SARS PLP yeast	Sm TGR block	Pf growth 96h
CCN(CC)CCOc1ccc2c(c1)C(=O)c1cc(OCCN(CC)CC)ccc1-2	·	·	4.3µM*	·	·	6µM*
COc1ccc(CCNC(=O)c2ccc3c(c2)N(Cc2c(F)cccc2Cl)C(=O)CS3)cc1OC	-2%	·	·	·	5%	·
Cc1ccc(NC(=O)CSCC(=O)N=c2sccn2C)cc1	?	-9%	0%	4%	6%	9%
NC(=S)NN=C1c2cc(OCCN3CCOCC3)ccc2-c2ccc(OCCN3CCOCC3)cc21	-11%	199%	3.3µM*	0%	-2%	78%
Cc1onc(-c2cccc(Cl)c2Cl)c1C(=O)O/N=C(\N)c1ccc([N+](=O)[O-])o1	4%	-36%	?	-7%	?	10µM*
CCOc1ccccc1C(=O)NC(CO)C(=O)O (stereo unspecified)	-10%	-11%	18%	4%	-1%	·
COc1ccccc1CNC(=O)CSc1ccsc1[N+](=O)[O-]	3%	-31%	90%	2%	-27%	-4%
Cc1ccc(NC(=O)Cc2nc(CN(C)CC(=O)Nc3ccc(C)cc3)cs2)cc1	?	44%	13µM*	-12%	-15%	?
CC(C)C[C@H](NC(=O)c1nc[nH]c1C(=O)N1CCN(C(=O)OC(C)(C)C)CC1)C(=O)OCc1ccccc1	4%	199%	?	-1%	-22%	?
CCOc1ccc(CNC(=O)C(C)n2nc(C)c3c(C)n(-c4ccccc4)nc3c2=O)cc1 (stereo unspecified)	?	0%	?	1%	-27%	-6%
CCn1cc(C(=O)NCCc2ccccc2)c(=O)c2cc(S(=O)(=O)N(C)C)ccc21	-13%	-6%	?	2%	17%	13µM*
Cc1ccccc1NC(=O)c1sc2nc3c(cc2c1N)CN(Cc1ccccc1)CC3	15%	·	·	·	79µM*	·
COC(=O)C1=C(C(=O)OC)[C@@H]2N(C)c3ccc(OC)cc3[C@@]23C[C@@H](C(=O)OC)N(S(=O)(=O)c2ccc([N+](=O)[O-])cc2)C3=N1	8%	119%	7.4µM*	16%	2%	13µM*
Cc1ccc(S(=O)(=O)c2nc(S(=O)(=O)c3ccc(C)cc3)c(NCCCOC(C)C)s2)cc1	-5%	·	·	·	-8%	·
O=C(c1cc(-c2ccc(F)cc2)no1)N1CCN(Cc2ccc3c(c2)OCO3)CC1	-13%	88%	?	-5%	0%	?
CCNS(=O)(=O)c1ccc(NC(=O)Nc2cc(C)ccc2OC)cc1	2%	11µM*	8%	0%	1%	-7%
CC1=CC(C)(C)Nc2ccc(OC(=O)CN3C(=O)CCC3=O)cc21	-11%	-19%	10µM*	1%	0%	·
CCOc1ccc(CCNC(=O)CS(=O)Cc2nc(-c3ccccc3C)oc2C)cc1OCC (stereo unspecified)	0%	177%	-11%	-2%	35µM*	?
Cc1occc1C(=O)NCc1ccc2c(c1)OCO2	-6%	-24%	5%	-3%	-15%	0%
O=C(Cc1ccccc1)N1CCCC(c2nc(-c3ccc(S(=O)(=O)N4CCCC4)cc3)no2)C1 (stereo unspecified)	-17%	3%	·	-5%	6%	8.3µM*
O=C(COC(=O)c1cccc(Br)c1)NCCNC(=O)COC(=O)c1cccc(Br)c1	-7%	-10%	0.47µM*	0%	-6%	0.41µM*
CCOC(=O)c1cnc(C(C)(C)C)[nH]c1=O	0%	-9%	-1%	-14%	0%	-14%
COc1cc2[nH]c3c(N4CCN(c5ccccn5)CC4)ncnc3c2cc1OC	0%	49%	9.3µM*	10%	-29%	15µM*

Assay outcomes as filed in PubChem BioAssay.
